Results filed as inconclusive are left out. The source made the active and inactive calls. The call rests on the fitted dose curve; in most records, active means well fitted cell-killing curve with a large enough effect in the repeat runs; inconclusive means weak or mixed curves, or effect the other way; inactive means no such curve, though single readings can be large or run the other way.
Test: qHTS assay to identify small molecule agonists of the vitamin D receptor (VDR) signaling pathway - cell viability counter screen (AID 743224); further: nearly all actives have a fitted effect of over 50% in size
Conditions: VDR-bla HEK293T viability, CellTiter-Glo luminescence, 16 h; series mostly up to 62.6 µM; activity change, negative = cytotoxicity: at the top concentration
Text: U.S. Tox21 Program National Center for Advancing Translational Sciences [NCATS] NIH Chemical Genomics Center [NCGC] U.S. Environmental Protection Agency [EPA] National Institutes of Environmental Health Sciences [NIEHS] National Toxicology Program [NTP] U.S. Food and Drug Administration [FDA] Tox21 Assay Overview: The vitamin D receptor (VDR), a member of nuclear hormone receptor superfamily, plays a critical role in calcium homeostasis and bone metabolism. It is also involved in cell differentiation and growth, and thrombogenicity. […] The cytotoxicity of the Tox21 compound library against the VDR-bla cell line was tested in parallel by measuring the cell viability using CellTiter-Glo assay (Promega, Madison, WI) in the same wells.
Tox21 Assay Protocol Summary: VDR-bla cells were dispensed at 2,000 cells/6 uL/well into black wall/clear-bottom 1536-well plates using a Multidrop Combi (Thermo Fisher Scientific, Waltham, MA) dispenser. After the assay plates were incubated at a 37C and 5% CO2 for 4 h, 23 nL of compounds dissolved in DMSO, positive controls or DMSO only was transferred to the assay plate by a Pintool station (Kalypsys, San Diego, CA). The plates were incubated at 37C and 5% CO2 for 16 h. After 1 uL of LiveBLAzerTM B/G FRET substrate was added using a Bioraptr Flying Reagent Dispenser (FRD) workstation (Beckman Coulter, Indianapolis, IN, USA), the plates were incubated at room temperature for 2 h, and fluorescence intensity was measured by an Envision plate reader (PerkinElmer, Shelton, CT). For cell viability readout that measures cytotoxicity, 3 ul/well of CellTiter-Glo reagent was added into the assay plates using a FRD. After 30 min incubation at room temperature, the luminescence intensity in the plates was measured using a ViewLux (PerkinElmer) plate reader.
In the case of `Cc1cc(C)n(CO)n1`, the “activity change, negative = cytotoxicity” value is reported as 6.65% (inactive). For `O=C1C=CCCC1`, the “activity change, negative = cytotoxicity” value was 4.92% [at 81.1 µM] (inactive). For `Nc1ccc(C(=O)Oc2ccccc2)c(O)c1`, the “activity change, negative = cytotoxicity” value was 12.6% (inactive). For `COc1ccc(C(=O)Nc2ccccc2)cc1[N+](=O)[O-]`, the “activity change, negative = cytotoxicity” value was 9.54% [at 81.1 µM] (inactive). For `[O-][n+]1ccc(Cl)cc1`, the “activity change, negative = cytotoxicity” value was -0.0555% [at 81.1 µM] (inactive). With `CCCC1CCOC(C)S1` (stereo not given) the “activity change, negative = cytotoxicity” value was 1.33% (inactive). In the case of `COc1ccc(CN(CCN(C)C)c2ncccn2)cc1`, the “activity change, negative = cytotoxicity” value is reported as -13.8% (inactive). In the case of `CC(=O)OCC(=O)[C@@]1(O)CC[C@H]2[C@@H]3CCC4=CC(=O)C=C[C@]4(C)[C@@]3(F)[C@@H](O)C[C@@]21C`, the “activity change, negative = cytotoxicity” value is reported as -0.353% (inactive). For `CCOc1ccc(NC(C)=O)cc1N`, the “activity change, negative = cytotoxicity” value was -29.3% [at 81.1 µM] (inactive). For `CCOC(OCC)OCC`, the “activity change, negative = cytotoxicity” value was 15.7% (inactive). In the case of `CC(=O)Oc1cccc2c1C(=O)c1c(OC(C)=O)cc(C(=O)O)cc1C2=O`, the “activity change, negative = cytotoxicity” value is reported as 8.59% (inactive). In the case of `C=CC(C)(O)CC/C=C(/C)CCC=C(C)C` (stereo not given), the “activity change, negative = cytotoxicity” value is reported as -5.7% (inactive). With `CC(C)=CCCC(C)C=O` (stereo not given) the “activity change, negative = cytotoxicity” value was 3.44% (inactive). For `CC(=O)Nc1cccc(N)c1`, the “activity change, negative = cytotoxicity” value was -14.4% [at 81.1 µM] (inactive). With `CCCOC(C)=O` the “activity change, negative = cytotoxicity” value was -8.11% (inactive). With `Sc1nc(S)nc(S)n1` the “activity change, negative = cytotoxicity” value was -1.36% (inactive). For `CCC(CC)C(=O)O`, the “activity change, negative = cytotoxicity” value was 5.28% (inactive). For `NC(=O)c1cc[n+](CC2=C(C(=O)[O-])N3C(=O)[C@@H](NC(=O)Cc4cccs4)[C@H]3SC2)cc1`, the “activity change, negative = cytotoxicity” value was -1.22% (inactive). In the case of `C=CC(C)CCC=C(C)C` (stereo not given), the “activity change, negative = cytotoxicity” value is reported as -2.53% (inactive). For `CCN(CC)CC(=O)OCC(=O)[C@@]1(O)CC[C@H]2[C@@H]3CCC4=CC(=O)CC[C@]4(C)[C@H]3[C@@H](O)C[C@@]21C`, the “activity change, negative = cytotoxicity” value was 8.08% (inactive). In the case of `CCOc1ccccc1O`, the “activity change, negative = cytotoxicity” value is reported as 11.5% (inactive). For `CCCC(=O)OCc1ccccc1`, the “activity change, negative = cytotoxicity” value was 16% (inactive). In the case of `Clc1cc(Cl)c2c(c1)N=C1CCCCCN1C2`, the “activity change, negative = cytotoxicity” value is reported as -14.3% (inactive). For `CC(=O)Nc1ccn(C2COC(COC(=O)c3ccccc3)O2)c(=O)n1` (stereo not given), the “activity change, negative = cytotoxicity” value was -9.12% (inactive). For `FC(F)(Cl)C(F)(Cl)Cl`, the “activity change, negative = cytotoxicity” value was 1.06% (inactive). With `CCCCCCOC(=O)c1ccccc1` the “activity change, negative = cytotoxicity” value was 0.0526% (inactive). With `O=[N+]([O-])c1cccc(I)c1` the “activity change, negative = cytotoxicity” value was 16.2% (inactive). For `O=C(OCCCCCOC(=O)c1ccccc1)c1ccccc1`, the “activity change, negative = cytotoxicity” value was 10.1% (inactive). With `CNc1ccccc1` the “activity change, negative = cytotoxicity” value was 4.1% (inactive). In the case of `CCC(C(=O)O)c1ccc(N2Cc3ccccc3C2=O)cc1` (stereo not given), the “activity change, negative = cytotoxicity” value is reported as 3.11% (inactive). With `CCCCC(CC)COCCC#N` (stereo not given) the “activity change, negative = cytotoxicity” value was -0.695% (inactive). For `O=C(Nc1ccc2c(c1)Cc1ccccc1-2)C(F)(F)F`, the “activity change, negative = cytotoxicity” value was -8.4% (inactive). In the case of `CCCCCCCCCCCCCCCCN`, the “activity change, negative = cytotoxicity” value is reported as -2.56% (inactive). In the case of `NC(=O)c1ccccc1`, the “activity change, negative = cytotoxicity” value is reported as 4.29% [at 81.1 µM] (inactive). With `COC(=O)/C=C/C(C)=C\C=C\C(C)=C\C=C\C=C(C)\C=C\C=C(C)\C=C\C(=O)O` the “activity change, negative = cytotoxicity” value was 9.81% (inactive). With `CC(CC(C#N)(c1ccccc1)C(C)C)N(C)C` (stereo not given) the “activity change, negative = cytotoxicity” value was 6.31% (inactive). With `COC(=O)Cc1cccc2ccccc12` the “activity change, negative = cytotoxicity” value was 12.4% (inactive). For `CCCCOC(=O)C(C)Oc1ccc(Oc2ccc(C(F)(F)F)cn2)cc1` (stereo not given), the “activity change, negative = cytotoxicity” value was 19.9% (inactive). In the case of `O=C(O)c1ccc2c(c1)nc(C(=O)NC1CCN(C3CC3)CC1)n2Cc1cc(-c2ccc(Cl)s2)on1`, the “activity change, negative = cytotoxicity” value is reported as 2.11% [at 29.1 µM] (inactive). For `CC(=O)c1cccnc1`, the “activity change, negative = cytotoxicity” value was 20% (inactive).

From PubChem BioAssay (Tox21)
On the % scale 0 is the no-effect control and ±100 the full control effect.
